For some of these results: Potency and affinity values are given separately.
Experiments:
Design in all cases: scale not given: direction of the effect not stated beside the values
[1] = biological target: Protein translocase subunit SecA (Escherichia coli (strain K12)) (UniProt P10408); assay: Assay to Identify E. coli SecA ATPase Inhibitors; assay type: functional; settings: 30 µM
[2] = biological target: T1, Ubiquitin-activating enzyme e1, putative (Leishmania donovani (strain BPK282A1)) (UniProt E9BSI1); assay: Leishmania donovani Ubiquitin Activating Enzyme (LdE1); assay type: functional; settings: 30 µM
T1 sequence (whole entry): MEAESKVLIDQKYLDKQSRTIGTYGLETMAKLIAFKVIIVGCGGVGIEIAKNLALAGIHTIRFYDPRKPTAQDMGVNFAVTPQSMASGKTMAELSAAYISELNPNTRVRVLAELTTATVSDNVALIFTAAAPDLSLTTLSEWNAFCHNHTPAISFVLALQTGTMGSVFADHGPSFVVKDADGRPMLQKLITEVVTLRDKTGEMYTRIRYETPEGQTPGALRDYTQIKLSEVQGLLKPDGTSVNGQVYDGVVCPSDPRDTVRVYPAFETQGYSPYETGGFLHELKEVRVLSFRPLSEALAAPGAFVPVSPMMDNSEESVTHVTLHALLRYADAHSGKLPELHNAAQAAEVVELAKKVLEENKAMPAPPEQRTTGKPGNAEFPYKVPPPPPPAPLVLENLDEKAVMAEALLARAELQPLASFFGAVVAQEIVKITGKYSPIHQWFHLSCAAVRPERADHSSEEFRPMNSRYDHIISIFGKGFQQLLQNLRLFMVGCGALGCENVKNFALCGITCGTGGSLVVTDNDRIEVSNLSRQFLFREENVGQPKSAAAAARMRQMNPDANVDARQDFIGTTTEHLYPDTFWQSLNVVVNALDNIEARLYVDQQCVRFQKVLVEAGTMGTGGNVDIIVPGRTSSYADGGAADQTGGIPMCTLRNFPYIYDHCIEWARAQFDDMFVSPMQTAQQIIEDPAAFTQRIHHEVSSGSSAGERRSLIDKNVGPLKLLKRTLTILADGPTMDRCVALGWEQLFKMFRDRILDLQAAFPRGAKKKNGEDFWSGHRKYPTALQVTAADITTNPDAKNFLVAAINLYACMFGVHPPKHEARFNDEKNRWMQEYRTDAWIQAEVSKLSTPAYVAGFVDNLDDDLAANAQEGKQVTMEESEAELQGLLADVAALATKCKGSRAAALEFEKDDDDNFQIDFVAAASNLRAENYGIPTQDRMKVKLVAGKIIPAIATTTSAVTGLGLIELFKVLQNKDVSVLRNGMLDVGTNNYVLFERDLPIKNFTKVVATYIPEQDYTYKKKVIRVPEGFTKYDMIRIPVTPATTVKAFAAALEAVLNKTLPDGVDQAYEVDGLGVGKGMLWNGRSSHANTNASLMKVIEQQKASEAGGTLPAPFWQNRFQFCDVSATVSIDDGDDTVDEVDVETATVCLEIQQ

[3] = biological target: AMP-activated protein kinase, AMPK (Homo sapiens) (UniProt P54646+O43741+P54619+Q9UGJ0+Q9Y478+Q13131+Q9UGI9); assay: AMP-dependent Kinase enzyme assay. An in vitro enzyme assay that detects ADP turnover that is directly proportional to AMPK activity. This uses naive AMPK that is activated during the assay with MK-8722; assay type: functional; settings: 30 µM
[4] = biological target: Sialic acid-binding Ig-like lectin 9 (Homo sapiens) (UniProt Q9Y336); assay: Hs-Siglec9 ALPHAscreen SOP 20170721; settings: 10 µM
Chain of Sialic acid-binding Ig-like lectin 9 (Homo sapiens) (Q9Y336 whole entry): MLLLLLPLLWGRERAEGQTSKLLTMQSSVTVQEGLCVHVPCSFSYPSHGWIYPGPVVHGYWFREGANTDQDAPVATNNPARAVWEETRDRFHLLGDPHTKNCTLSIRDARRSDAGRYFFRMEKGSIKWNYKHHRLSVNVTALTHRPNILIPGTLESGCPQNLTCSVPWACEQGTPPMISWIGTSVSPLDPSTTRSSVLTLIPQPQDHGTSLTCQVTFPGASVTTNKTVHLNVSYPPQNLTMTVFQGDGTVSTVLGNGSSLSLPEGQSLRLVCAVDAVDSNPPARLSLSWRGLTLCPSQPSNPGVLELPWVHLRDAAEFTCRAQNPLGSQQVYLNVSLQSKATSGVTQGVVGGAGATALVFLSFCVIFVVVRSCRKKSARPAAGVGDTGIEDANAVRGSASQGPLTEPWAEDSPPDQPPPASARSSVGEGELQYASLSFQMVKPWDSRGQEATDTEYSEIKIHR

Trypanosoma cruzi = assay: Trypanosoma cruzi phosphomannomutase and mannose-1-phosphate guanylyltransferase assay; assay type: functional; settings: 10 µM
[5] = biological target: T2, Arginase-2, mitochondrial (Homo sapiens) (UniProt P78540); assay: in vitro enzyme assay to detect the production of urea directly proportional to the activity of Arginase II; assay type: functional; settings: 33.3 µM; note: in the data most compounds retested in dose-response had high values
T2 sequence (whole entry): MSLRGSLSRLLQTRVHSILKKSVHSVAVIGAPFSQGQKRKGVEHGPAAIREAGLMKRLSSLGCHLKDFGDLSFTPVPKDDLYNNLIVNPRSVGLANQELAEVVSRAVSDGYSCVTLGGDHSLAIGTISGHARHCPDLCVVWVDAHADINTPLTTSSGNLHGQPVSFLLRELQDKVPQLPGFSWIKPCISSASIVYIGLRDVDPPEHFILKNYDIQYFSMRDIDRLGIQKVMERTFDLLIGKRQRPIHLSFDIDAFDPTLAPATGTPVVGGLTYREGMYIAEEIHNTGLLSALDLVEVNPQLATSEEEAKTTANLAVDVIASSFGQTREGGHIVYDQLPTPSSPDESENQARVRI

[6] = biological target: T3, Proteasome subunit beta (Trypanosoma cruzi) (UniProt O96673); assay: Trypanosoma cruzi proteasome chymotrypsin-like activity (TcProtChymo) assay.; note: in the data most compounds retested in dose-response had high values; assay type: functional; settings: 9.37 µM
T3 sequence (whole entry): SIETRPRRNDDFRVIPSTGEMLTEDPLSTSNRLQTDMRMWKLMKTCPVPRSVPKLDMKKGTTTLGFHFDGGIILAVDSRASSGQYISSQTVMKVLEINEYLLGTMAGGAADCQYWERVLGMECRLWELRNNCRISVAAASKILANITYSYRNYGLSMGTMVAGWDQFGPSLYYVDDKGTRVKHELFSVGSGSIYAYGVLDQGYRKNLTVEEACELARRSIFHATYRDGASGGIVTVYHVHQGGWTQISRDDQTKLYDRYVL

Homo sapiens = species: Homo sapiens; assay: To identify inhibition of the IFN signalling (Jak-Stat) pathway via expression of an eGFP reporter gene under the control of an IFN-stimulated response element (ISRE) containing MxA promoter.; assay type: functional; settings: 30 µM
[7] = biological target: T4, Tyrosyl-tRNA synthetase, putative (Trypanosoma cruzi (strain CL Brener)) (UniProt Q4DSP6); assay: Trypanosoma cruzi tyrosyl tRNA synthetase (TcYRS) _High Tyrosine SOP; assay type: functional; settings: 30 µM; note: in the data most compounds retested in dose-response had high values
T4 sequence (whole entry): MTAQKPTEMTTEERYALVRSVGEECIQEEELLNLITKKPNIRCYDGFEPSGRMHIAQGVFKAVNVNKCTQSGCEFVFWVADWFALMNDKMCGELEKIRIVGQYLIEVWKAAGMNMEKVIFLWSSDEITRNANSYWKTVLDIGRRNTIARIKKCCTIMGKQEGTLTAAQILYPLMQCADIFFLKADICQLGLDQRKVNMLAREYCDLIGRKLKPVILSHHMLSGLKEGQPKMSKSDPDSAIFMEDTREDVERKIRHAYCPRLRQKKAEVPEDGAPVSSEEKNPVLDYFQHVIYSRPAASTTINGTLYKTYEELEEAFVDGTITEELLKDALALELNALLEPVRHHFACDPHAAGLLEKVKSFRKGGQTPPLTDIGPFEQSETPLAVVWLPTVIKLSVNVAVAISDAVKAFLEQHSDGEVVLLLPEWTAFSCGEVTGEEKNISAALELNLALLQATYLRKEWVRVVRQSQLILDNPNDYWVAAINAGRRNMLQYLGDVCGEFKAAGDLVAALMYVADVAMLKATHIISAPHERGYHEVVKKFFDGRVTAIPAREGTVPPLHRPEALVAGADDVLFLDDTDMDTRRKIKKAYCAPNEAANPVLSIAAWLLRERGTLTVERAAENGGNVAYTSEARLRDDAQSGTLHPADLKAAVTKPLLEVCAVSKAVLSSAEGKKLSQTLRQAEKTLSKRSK

[8] = biological target: T4, Tyrosyl-tRNA synthetase, putative (Trypanosoma cruzi (strain CL Brener)); assay: Trypanosoma cruzi tyrosyl tRNA synthetase (TcYRS) SOP; assay type: functional; settings: 30 µM
[9] = biological target: Chromo domain-containing protein 1 (Saccharomyces cerevisiae (strain ATCC 204508 / S288c) (Baker's yeast)) (UniProt P32657); assay: ScCHD-1 Enzyme Inhibition Assay; assay type: functional; settings: 30 µM; note: in the data most compounds retested in dose-response had high values
Chain of Chromo domain-containing protein 1 (Saccharomyces cerevisiae (strain ATCC 204508 / S288c) (Baker's yeast)) (P32657 whole entry, the tested form may be a part): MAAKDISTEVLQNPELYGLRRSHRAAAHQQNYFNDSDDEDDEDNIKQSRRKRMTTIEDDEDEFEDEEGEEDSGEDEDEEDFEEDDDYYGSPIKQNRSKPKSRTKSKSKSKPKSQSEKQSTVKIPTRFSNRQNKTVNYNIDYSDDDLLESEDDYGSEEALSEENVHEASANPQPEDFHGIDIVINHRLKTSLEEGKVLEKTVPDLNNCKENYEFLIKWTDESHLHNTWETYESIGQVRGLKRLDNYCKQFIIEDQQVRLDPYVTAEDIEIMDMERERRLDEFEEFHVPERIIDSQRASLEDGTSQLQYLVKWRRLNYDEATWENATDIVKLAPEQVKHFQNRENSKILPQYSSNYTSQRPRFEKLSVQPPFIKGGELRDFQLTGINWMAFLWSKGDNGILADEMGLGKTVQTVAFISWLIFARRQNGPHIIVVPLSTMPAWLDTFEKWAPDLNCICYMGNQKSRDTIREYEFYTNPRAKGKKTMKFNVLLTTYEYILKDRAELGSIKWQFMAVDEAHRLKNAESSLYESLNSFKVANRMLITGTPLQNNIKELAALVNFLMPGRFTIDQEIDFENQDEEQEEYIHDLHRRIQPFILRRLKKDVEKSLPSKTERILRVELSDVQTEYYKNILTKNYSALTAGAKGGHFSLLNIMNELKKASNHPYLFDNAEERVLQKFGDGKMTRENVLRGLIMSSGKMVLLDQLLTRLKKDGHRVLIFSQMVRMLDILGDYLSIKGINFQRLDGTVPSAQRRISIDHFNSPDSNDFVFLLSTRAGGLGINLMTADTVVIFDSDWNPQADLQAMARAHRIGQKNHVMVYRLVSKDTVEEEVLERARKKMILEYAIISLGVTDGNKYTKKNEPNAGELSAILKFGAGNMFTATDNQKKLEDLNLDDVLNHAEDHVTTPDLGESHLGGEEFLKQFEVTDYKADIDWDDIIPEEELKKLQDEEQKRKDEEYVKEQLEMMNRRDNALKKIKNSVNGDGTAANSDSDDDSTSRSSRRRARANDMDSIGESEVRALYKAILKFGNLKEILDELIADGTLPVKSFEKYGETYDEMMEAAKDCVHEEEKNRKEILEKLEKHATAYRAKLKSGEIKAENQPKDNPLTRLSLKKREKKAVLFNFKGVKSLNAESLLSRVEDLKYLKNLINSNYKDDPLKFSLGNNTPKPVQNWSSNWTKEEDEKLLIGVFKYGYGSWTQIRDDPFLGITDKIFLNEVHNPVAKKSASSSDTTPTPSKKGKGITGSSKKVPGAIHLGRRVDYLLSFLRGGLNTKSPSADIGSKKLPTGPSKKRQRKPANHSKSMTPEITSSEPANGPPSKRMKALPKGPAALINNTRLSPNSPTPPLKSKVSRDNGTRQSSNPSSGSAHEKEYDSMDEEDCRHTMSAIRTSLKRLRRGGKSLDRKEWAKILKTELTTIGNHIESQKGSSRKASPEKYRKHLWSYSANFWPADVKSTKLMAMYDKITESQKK

Chain of Protein translocase subunit SecA (Escherichia coli (strain K12)) (P10408 whole entry): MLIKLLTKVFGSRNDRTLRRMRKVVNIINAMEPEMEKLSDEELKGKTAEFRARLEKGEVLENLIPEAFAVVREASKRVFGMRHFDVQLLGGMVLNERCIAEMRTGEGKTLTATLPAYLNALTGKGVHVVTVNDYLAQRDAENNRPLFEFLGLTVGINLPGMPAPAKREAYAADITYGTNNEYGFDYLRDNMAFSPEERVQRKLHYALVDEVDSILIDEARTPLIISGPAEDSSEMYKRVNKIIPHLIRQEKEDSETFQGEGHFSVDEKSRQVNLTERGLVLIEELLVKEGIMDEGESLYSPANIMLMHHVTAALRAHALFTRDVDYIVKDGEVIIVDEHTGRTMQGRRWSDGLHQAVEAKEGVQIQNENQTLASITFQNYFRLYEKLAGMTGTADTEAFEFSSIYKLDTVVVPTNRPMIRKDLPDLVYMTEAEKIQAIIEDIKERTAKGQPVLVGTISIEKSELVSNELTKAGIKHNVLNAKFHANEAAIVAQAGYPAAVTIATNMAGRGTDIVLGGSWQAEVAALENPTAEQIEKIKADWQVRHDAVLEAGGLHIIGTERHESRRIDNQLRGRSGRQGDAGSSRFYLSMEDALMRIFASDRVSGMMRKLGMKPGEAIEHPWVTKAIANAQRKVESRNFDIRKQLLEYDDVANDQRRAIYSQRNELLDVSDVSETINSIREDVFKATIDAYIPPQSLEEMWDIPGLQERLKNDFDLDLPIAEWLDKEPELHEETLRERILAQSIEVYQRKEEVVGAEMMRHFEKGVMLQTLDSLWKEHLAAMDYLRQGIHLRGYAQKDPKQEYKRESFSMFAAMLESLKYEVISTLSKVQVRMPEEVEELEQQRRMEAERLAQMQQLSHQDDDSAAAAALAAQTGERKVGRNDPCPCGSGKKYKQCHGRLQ

Row | Compound | Percent Effect [1] | Percent Effect [2] | Percent Effect [3] | Percent Effect [4] | Percent Effect (Trypanosoma cruzi) | Percent Effect [5] | Percent Effect [6] | Percent Effect (Homo sapiens) | Percent Effect [7] | Percent Effect [8] | Percent Effect [9]
1 | CC(C)Cc1noc(CN2CCN(CCOc3ccc(Cl)cc3)CC2)n1 | -5.56% | 21.1% | -0.366% | 9.07% | 5.08% | -3.83% | 14.7% | 32.7% | 5.39% | 19.5% | -8.42%
2 | CCn1cnnc1C1CCN(C(=O)c2ccc(Cl)s2)CC1 | -3.49% | 17.7% | 1.65% | 2.56% | -0.661% | 2.66% | 5.98% | -19.1% | 4.43% | 11.4% | -3.04%
3 | Cc1nc(CN(C)C2CCN(CC(=O)NC3CCOCC3)C2)no1 (stereo unspecified) | -1.63% | 16.2% | -9.99% | 0.0133% | -0.836% | -3.14% | 11.1% | 11.9% | 5.94% | 18.3% | -5.55%
4 | Cc1nc(CN2C[C@@H]3CN(C(=O)C4CC4)C[C@@H]3C2=O)cs1 | -1.35% | 18.9% | 1.84% | -11.9% | -5.57% | 4.78% | 14.9% | 18.6% | 1.08% | 10.3% | -6.89%
5 | CC(C)c1nc2c(n1C)CCN(CC(=O)Nc1ccc(Cl)cn1)C2 | -1.64% | 15.6% | 1.07% | 6.83% | 0.686% | -2.32% | 19.8% | 6.83% | 4.76% | 21.2% | -21.7%
6 | CS(=O)(=O)CCN1CCC2(CCCN(C3CCOCC3)C2=O)C1 (stereo unspecified) | -4.3% | 2.74% | -4.09% | 8.46% | 2.98% | -2% | 3.85% | 13.4% | 2.08% | 11.1% | -0.555%
7 | CCOCC(O)CN1CCN(C(=O)c2cc(F)ccc2C)CC1 (stereo unspecified) | -1.68% | 0% | -2.69% | -1.76% | 0.187% | 0% | -3.72% | -13.3% | 0.971% | 2.44% | 2.5%
8 | CN1CCC(CCNC(=O)c2ccc(N(C)S(C)(=O)=O)cc2Cl)CC1 | -4.43% | -10.4% | -1.14% | 0.479% | -3.44% | 29% | 6.16% | -1.88% | 0% | -3.7% | 2.38%
9 | COc1ccc(-n2ccc(C(=O)N3CCN(C)CC3C)n2)cc1 (stereo unspecified) | -5.91% | 10.4% | 5.54% | 7.32% | 0.374% | -0.712% | -0.676% | 3.45% | 8.74% | 14.6% | -5.54%
10 | O=C(Nc1ccc(F)cc1F)Nc1c[nH]c(=O)[nH]c1=O | 0.161% | 10.4% | 5.76% | -2.96% | -5.03% | 0.645% | 6.09% | 8.21% | -1.06% | 3.85% | -9.44%
11 | CC(=O)N(Cc1noc(C)n1)C1CCN(Cc2cc(C)on2)C1 (stereo unspecified) | -2.56% | 18.2% | 1.37% | -5.63% | 0.0979% | -1.05% | 18.5% | 12.2% | 10.5% | 30.6% | -15%

Reference: ChEMBL document CHEMBL3988442, “University of Dundee, Small-Polar-MMV Screening Library” (2021)
